Reference: PubChem BioAssay AID720 (The Scripps Research Institute Molecular Screening Center, 2007)
The campaign covered roughly 97,000 compounds. About 140 (0.14%) were called active.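 How the source made its calls: active means inhibition above the screen-wide mean inhibition plus 3 SD (cut at about 15% in these data); inactive means the rest.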 This excerpt belongs to a sample that is enriched for actives.

Target: Ephrin type-B receptor 4 (Homo sapiens) (UniProt P54760)
Assay: blockers of EphB4 ligand binding – biochemical, TNYL-RAW peptide probe, fluorescence polarization, primary screen (AID 720);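 further: 0% = DMSO wells and 100% = excess unlabeled TNYL-RAW peptide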
Settings: EphB4 LBD / TNYL-RAW-Alexa532 peptide, at 7 µM, stronger effect = higher value

Chain of Ephrin type-B receptor 4 (Homo sapiens) (P54760 whole entry, looked up): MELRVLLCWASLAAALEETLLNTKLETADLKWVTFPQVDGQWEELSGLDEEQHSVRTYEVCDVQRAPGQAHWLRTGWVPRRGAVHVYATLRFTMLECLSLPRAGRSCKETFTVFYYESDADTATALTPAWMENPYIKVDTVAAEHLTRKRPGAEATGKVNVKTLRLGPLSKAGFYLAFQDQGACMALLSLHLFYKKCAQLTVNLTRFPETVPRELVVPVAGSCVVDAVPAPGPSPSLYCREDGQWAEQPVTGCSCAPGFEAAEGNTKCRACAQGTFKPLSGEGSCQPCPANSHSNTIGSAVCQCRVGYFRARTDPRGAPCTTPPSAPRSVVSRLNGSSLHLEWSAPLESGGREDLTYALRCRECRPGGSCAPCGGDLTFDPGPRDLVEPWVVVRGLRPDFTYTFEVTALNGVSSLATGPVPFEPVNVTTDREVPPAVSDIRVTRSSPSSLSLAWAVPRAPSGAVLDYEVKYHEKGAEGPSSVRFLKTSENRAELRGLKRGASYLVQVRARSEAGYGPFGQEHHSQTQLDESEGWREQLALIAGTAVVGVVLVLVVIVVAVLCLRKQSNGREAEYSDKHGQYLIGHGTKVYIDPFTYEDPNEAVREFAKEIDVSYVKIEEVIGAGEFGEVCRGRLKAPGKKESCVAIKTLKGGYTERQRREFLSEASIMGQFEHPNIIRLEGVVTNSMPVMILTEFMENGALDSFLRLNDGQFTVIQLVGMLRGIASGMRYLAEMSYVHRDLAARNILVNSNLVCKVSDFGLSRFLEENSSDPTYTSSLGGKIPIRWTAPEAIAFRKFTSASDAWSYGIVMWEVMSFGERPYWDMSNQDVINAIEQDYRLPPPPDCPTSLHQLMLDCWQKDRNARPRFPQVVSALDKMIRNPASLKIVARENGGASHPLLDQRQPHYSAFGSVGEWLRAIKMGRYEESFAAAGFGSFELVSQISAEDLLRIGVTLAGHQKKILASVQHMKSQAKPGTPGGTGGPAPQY

| SMILES | inhibition |
| --- | --- |
| CC(=O)Nc1ccccc1C(=O)OCC(=O)c1cccc2ccccc12 | -0.92% (inactive) |
| OC(Cn1c2ccccc2c2ccccc21)C[n+]1ccccc1 (stereo not given) | -2.91% (inactive) |
| CCc1cccc2c(C#N)cn(CC(=O)N3CCOCC3)c12 | 21.5% (active) |
| CCC(=O)CC(c1ccc([N+](=O)[O-])cc1)c1c(O)c2ccccc2oc1=O (stereo not given) | 0.56% (inactive) |
| CC(=O)c1ccc(OC(NC(=O)Cc2ccccc2)C(Cl)(Cl)Cl)cc1 (stereo not given) | 0.16% (inactive) |
